# Measured values as given in article PMC7862700, “An all-to-all approach to the identification of sequence-specific readers for epigenetic DNA modifications on cytosine”.
# What was measured:
# Assay in all cases: DAPPL (digital affinity profiling via proximity ligation, sequencing); 10 mM Tris-HCl pH 7.5, 50 mM NaCl, 1 mM DTT, 4% glycerol, room temperature, 30 min; GST-TFs on glutathione beads, 16-mer random dsDNA library, 0.1% formaldehyde crosslink after washing; high values mean tight binding
# FLI1 = target: T1, FLI1 (Homo sapiens, UniProt Q01543 1-452); details: protein: recombinant; tags: N-terminal GST; dsDNA, one strand shown
# T1 sequence: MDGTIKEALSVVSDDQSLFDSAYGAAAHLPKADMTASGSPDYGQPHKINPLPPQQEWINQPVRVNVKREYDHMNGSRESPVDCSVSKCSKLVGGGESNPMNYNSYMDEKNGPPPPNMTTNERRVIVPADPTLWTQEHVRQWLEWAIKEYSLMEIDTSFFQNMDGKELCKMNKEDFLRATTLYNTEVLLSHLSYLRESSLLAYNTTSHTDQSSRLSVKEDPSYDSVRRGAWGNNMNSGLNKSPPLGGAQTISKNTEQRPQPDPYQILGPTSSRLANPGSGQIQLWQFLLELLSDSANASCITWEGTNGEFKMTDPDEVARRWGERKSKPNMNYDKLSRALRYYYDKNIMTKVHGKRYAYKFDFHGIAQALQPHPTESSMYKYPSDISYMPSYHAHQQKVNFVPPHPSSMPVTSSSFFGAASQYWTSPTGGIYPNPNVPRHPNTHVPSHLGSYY
# How it was run: (§1)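 GST fusions of human transcription factors were expressed in yeast and captured with glutathione beads. Once given DNA barcodes and pooled alongside a tag-only sample, they were incubated for 30 min at room temperature with 200 nmole of a random double-stranded 16-mer DNA library in Tris/NaCl/DTT/glycerol buffer, then washed, crosslinked (0.1% formaldehyde), proximity-ligated, PCR-amplified and sequenced on an Illumina NextSeq500. The binding signal of each hexamer is its read frequency for a factor divided by its frequency for the tag-only sample.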
# ELK1 = target: T2, ELK1 (Homo sapiens, UniProt P19419 1-428); details: protein: recombinant; tags: N-terminal GST; dsDNA, one strand shown
# T2 sequence: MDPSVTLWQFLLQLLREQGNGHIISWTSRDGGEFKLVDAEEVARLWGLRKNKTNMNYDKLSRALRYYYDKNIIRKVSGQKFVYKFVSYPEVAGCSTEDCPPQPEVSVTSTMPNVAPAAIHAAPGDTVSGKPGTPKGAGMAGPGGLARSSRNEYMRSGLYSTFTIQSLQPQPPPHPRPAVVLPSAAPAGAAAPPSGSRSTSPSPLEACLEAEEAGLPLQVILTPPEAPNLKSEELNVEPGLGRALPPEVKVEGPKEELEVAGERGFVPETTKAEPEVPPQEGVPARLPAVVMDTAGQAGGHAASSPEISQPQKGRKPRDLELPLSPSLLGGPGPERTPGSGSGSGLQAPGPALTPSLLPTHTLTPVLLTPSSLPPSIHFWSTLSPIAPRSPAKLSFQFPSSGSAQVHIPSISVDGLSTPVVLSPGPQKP
# How it was run: as §1
# GABPA = target: T3, GABPA (Homo sapiens, UniProt Q06546 1-454); details: protein: recombinant; tags: N-terminal GST; dsDNA, one strand shown
# T3 sequence: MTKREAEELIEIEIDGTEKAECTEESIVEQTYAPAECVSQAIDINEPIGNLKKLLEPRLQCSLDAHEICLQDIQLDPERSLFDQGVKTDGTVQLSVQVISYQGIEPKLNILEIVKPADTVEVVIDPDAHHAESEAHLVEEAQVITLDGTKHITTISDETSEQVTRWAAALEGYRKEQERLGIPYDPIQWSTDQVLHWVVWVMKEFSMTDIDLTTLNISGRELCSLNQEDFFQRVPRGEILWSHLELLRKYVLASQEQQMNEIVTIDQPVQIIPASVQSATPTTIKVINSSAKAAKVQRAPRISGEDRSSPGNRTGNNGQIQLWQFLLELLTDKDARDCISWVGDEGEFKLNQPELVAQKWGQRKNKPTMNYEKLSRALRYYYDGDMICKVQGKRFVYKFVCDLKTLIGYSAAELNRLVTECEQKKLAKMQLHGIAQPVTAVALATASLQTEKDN
# How it was run: as §1
# ERG = target: T4, ERG (Homo sapiens, UniProt P11308 1-479); details: protein: recombinant; tags: N-terminal GST; dsDNA, one strand shown
# T4 sequence: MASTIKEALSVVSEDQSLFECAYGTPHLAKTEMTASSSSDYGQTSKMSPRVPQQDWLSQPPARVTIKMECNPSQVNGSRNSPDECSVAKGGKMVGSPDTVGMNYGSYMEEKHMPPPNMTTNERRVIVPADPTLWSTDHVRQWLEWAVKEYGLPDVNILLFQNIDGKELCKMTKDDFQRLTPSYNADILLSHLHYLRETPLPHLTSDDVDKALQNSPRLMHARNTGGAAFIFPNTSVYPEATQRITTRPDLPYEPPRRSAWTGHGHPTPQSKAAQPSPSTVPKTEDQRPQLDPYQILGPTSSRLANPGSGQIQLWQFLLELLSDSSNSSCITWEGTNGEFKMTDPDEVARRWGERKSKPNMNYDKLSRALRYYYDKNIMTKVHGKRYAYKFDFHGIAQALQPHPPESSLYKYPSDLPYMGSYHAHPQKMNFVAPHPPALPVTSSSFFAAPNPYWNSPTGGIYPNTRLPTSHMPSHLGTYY
# How it was run: as §1
# ELF1 = ELF1 (Homo sapiens, UniProt P32519 1-619); details: protein: recombinant; tags: N-terminal GST; dsDNA, one strand shown
# Chain of ELF1 (P32519 whole entry): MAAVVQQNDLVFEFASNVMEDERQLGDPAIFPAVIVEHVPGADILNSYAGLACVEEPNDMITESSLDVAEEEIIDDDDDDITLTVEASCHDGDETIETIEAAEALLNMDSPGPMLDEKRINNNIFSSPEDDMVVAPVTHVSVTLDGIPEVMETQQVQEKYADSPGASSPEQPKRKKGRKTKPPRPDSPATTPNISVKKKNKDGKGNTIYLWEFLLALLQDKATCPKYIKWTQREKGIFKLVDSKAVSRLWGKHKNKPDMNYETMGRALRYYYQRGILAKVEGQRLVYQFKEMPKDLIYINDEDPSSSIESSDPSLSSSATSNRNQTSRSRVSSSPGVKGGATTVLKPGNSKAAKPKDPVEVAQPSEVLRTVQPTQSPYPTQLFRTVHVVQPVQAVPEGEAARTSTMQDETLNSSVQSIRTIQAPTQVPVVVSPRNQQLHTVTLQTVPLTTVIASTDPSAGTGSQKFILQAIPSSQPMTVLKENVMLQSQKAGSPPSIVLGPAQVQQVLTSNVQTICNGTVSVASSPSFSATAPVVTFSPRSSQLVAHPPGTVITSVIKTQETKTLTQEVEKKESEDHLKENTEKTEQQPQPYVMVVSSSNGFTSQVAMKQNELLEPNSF
# How it was run: as §1
# EHF = target: T5, EHF (Homo sapiens, UniProt Q9NZC4 1-300); details: protein: recombinant; tags: N-terminal GST; dsDNA, one strand shown
# T5 sequence: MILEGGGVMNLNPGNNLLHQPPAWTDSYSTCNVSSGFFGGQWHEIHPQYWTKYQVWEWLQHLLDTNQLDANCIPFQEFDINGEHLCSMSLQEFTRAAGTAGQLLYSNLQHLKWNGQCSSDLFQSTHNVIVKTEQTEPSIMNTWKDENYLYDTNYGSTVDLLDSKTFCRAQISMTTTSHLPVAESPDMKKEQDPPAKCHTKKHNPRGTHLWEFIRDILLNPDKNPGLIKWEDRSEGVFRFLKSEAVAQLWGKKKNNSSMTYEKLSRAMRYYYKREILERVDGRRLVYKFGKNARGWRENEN
# How it was run: as §1
# SPI1 = SPI1 (Homo sapiens, UniProt P17947 1-270); details: protein: recombinant; tags: N-terminal GST; dsDNA, one strand shown
# How it was run: as §1
# SPIB = SPIB (Homo sapiens, UniProt Q01892 1-262); details: protein: recombinant; tags: N-terminal GST; dsDNA, one strand shown
# Chain of SPIB (Q01892 whole entry): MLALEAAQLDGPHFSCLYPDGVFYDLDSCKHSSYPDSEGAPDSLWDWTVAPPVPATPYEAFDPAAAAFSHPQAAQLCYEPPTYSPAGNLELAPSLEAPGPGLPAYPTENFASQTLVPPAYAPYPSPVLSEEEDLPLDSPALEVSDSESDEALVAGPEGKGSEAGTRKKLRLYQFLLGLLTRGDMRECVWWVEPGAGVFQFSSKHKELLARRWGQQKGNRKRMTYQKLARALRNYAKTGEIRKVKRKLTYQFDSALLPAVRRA
# How it was run: as §1
# ELK3 = target: T6, ELK3 (Homo sapiens, UniProt P41970 1-407); details: protein: recombinant; tags: N-terminal GST; dsDNA, one strand shown
# T6 sequence: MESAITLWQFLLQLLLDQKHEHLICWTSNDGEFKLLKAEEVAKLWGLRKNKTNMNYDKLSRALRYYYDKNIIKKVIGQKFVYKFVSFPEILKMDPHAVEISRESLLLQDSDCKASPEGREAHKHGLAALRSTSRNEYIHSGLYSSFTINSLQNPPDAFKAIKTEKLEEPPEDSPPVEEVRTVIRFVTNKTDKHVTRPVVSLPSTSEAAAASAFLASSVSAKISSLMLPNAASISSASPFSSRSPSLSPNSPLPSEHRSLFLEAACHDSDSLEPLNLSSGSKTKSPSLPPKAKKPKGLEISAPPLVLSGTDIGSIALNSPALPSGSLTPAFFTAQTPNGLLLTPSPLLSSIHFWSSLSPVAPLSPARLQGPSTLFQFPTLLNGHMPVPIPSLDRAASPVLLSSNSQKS
# How it was run: as §1
# FEV = target: T7, FEV (Homo sapiens, UniProt Q99581 1-238); details: protein: recombinant; tags: N-terminal GST; dsDNA, one strand shown
# T7 sequence: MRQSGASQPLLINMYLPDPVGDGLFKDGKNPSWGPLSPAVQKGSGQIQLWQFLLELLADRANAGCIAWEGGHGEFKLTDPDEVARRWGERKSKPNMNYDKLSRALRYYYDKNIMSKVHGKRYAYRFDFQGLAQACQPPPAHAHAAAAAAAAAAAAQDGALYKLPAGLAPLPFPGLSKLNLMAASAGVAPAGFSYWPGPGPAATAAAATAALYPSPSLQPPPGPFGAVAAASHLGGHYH
# How it was run: as §1
# ETV5 = ETV5 (Homo sapiens, UniProt P41161 1-510); details: protein: recombinant; tags: N-terminal GST; dsDNA, one strand shown
# Chain of ETV5 (P41161 whole entry): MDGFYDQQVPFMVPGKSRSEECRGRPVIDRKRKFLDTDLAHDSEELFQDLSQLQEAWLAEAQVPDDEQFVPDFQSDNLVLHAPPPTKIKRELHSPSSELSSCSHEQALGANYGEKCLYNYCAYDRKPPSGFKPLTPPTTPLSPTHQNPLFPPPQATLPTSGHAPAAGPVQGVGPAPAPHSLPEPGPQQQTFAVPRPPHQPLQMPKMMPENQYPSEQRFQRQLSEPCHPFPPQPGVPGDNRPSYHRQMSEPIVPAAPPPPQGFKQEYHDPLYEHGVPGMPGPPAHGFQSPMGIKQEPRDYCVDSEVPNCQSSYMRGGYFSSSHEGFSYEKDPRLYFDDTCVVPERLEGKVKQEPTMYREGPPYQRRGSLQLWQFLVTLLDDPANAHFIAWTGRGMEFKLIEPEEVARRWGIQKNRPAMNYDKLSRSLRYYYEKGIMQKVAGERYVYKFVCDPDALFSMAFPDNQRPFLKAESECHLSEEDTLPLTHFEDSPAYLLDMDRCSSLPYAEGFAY
# How it was run: as §1
# HSF1 = HSF1 (Homo sapiens, UniProt Q00613 1-529); details: protein: recombinant; tags: N-terminal GST; chain copies: 3; dsDNA, one strand shown
# Chain of HSF1 (Q00613 whole entry): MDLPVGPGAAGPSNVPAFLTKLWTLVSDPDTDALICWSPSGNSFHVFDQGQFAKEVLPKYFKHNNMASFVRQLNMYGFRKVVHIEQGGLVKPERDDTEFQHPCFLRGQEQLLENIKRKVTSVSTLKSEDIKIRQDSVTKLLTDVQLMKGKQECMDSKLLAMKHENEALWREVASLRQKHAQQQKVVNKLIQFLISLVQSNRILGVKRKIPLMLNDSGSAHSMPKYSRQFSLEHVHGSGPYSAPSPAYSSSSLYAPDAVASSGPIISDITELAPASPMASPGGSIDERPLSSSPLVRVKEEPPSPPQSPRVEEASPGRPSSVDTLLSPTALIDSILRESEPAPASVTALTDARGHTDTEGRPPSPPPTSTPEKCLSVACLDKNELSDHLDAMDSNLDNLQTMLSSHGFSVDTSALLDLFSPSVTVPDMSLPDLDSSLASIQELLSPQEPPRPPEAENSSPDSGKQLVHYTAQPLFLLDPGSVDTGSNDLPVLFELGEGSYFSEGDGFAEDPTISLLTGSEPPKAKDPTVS
# How it was run: as §1
# SPIC = target: T8, SPIC (Homo sapiens, UniProt Q8N5J4 1-248); details: protein: recombinant; tags: N-terminal GST; dsDNA, one strand shown
# T8 sequence: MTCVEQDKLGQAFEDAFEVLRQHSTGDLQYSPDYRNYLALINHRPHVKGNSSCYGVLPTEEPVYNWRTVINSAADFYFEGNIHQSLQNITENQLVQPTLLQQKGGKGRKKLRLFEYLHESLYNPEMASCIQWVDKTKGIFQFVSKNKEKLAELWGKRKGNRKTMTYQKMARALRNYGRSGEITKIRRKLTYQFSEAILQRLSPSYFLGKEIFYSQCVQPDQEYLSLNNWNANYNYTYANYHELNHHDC
# How it was run: as §1
# ELF4 = ELF4 (Homo sapiens, UniProt Q99607 1-663); details: protein: recombinant; tags: N-terminal GST; dsDNA, one strand shown
# Chain of ELF4 (Q99607 whole entry): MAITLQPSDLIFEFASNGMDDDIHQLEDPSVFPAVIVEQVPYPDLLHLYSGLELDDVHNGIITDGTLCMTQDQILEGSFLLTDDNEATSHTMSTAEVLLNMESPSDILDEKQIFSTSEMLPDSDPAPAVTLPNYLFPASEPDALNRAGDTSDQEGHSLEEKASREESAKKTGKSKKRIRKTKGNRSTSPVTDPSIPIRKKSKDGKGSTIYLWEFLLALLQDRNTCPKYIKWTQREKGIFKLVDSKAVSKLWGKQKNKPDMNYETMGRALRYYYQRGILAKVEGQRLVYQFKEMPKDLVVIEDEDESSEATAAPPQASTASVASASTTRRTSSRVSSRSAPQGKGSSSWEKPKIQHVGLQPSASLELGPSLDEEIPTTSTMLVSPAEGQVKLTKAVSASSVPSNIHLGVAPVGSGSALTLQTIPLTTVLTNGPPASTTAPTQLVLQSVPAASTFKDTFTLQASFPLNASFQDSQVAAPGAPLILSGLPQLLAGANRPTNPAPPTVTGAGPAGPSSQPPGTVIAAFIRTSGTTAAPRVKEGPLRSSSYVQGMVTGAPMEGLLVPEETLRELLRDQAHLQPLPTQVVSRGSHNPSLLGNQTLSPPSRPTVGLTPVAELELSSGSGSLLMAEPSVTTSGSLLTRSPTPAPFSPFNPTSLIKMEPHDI
# How it was run: as §1
# ELK4 = target: T9, ELK4 (Homo sapiens, UniProt P28324-2 1-405); details: protein: recombinant; tags: N-terminal GST; dsDNA, one strand shown
# T9 sequence: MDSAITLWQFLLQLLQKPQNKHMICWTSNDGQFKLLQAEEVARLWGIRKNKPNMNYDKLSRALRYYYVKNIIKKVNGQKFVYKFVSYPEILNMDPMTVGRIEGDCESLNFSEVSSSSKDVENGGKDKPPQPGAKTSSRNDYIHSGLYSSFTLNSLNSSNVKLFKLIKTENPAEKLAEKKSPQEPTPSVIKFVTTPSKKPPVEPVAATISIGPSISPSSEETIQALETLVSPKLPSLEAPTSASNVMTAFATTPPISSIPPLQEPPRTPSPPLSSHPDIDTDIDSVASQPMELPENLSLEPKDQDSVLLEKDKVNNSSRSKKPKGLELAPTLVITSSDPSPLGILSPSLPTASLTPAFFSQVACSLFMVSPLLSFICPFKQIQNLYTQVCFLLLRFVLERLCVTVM
# How it was run: as §1
# ETV2 = target: T10, ETV2 (Homo sapiens, UniProt O00321 1-342); details: protein: recombinant; tags: N-terminal GST; dsDNA, one strand shown
# T10 sequence: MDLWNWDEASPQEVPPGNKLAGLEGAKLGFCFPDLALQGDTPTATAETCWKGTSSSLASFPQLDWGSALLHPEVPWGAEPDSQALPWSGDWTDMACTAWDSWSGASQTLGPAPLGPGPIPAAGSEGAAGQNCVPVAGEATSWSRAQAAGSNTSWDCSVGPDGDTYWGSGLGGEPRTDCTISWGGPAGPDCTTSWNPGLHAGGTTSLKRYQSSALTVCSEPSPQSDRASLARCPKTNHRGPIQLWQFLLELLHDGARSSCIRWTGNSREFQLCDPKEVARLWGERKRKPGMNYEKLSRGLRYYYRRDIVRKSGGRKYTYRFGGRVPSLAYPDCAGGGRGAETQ
# How it was run: as §1
# ELF3 = target: T11, ELF3 (Homo sapiens, UniProt P78545 1-371); details: protein: recombinant; tags: N-terminal GST; dsDNA, one strand shown
# T11 sequence: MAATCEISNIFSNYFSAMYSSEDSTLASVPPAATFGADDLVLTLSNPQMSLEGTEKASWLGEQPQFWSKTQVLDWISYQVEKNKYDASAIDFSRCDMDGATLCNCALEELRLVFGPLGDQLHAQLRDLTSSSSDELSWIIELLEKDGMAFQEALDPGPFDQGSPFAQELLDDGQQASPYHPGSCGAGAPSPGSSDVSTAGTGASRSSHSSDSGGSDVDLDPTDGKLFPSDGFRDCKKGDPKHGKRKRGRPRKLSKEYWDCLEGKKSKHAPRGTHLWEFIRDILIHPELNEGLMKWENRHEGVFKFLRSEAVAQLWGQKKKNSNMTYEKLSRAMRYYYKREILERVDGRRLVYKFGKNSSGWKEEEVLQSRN
# How it was run: as §1
# CRX = CRX (Homo sapiens, UniProt O43186 1-299); details: protein: recombinant; tags: N-terminal GST; dsDNA, one strand shown
# Chain of CRX (O43186 whole entry): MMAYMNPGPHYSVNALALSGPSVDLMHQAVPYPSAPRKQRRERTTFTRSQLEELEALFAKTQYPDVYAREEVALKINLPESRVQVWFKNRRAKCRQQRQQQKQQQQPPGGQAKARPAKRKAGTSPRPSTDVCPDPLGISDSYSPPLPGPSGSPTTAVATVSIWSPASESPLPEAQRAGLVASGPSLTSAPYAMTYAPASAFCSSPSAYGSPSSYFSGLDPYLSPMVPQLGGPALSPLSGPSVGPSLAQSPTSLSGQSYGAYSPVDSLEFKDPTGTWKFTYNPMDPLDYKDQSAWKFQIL
# How it was run: as §1
# ETV1 = ETV1 (Homo sapiens, UniProt P50549 1-477); details: protein: recombinant; tags: N-terminal GST; dsDNA, one strand shown
# Chain of ETV1 (P50549 whole entry): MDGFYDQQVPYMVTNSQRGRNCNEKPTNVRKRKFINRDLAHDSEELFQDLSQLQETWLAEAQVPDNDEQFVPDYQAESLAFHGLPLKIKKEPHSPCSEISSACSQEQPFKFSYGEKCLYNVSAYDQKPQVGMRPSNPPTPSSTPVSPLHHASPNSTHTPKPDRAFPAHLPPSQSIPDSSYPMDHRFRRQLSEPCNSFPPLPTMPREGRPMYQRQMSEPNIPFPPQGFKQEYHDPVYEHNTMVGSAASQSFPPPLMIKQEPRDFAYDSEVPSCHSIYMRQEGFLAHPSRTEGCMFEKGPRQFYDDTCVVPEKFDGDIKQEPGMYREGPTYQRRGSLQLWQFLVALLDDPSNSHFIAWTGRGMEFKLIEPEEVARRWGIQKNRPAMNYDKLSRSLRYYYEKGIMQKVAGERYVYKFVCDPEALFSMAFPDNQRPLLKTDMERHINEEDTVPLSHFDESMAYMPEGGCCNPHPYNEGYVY
# How it was run: as §1
sequence,measurement,setting,value
TCCGTA,binding signal,FLI1,"1.57 fold enrichment (6-mer frequency, TF over GST control)"
same,binding signal,ELK1,"1.63 fold enrichment (6-mer frequency, TF over GST control)"
same,binding signal,GABPA,"1.59 fold enrichment (6-mer frequency, TF over GST control)"
same,binding signal,ERG,"1.52 fold enrichment (6-mer frequency, TF over GST control)"
same,binding signal,ELF1,"1.59 fold enrichment (6-mer frequency, TF over GST control)"
same,binding signal,EHF,"1.6 fold enrichment (6-mer frequency, TF over GST control)"
same,binding signal,SPI1,"1.69 fold enrichment (6-mer frequency, TF over GST control)"
same,binding signal,SPIB,"1.58 fold enrichment (6-mer frequency, TF over GST control)"
same,binding signal,ELK3,"1.62 fold enrichment (6-mer frequency, TF over GST control)"
same,binding signal,FEV,"1.43 fold enrichment (6-mer frequency, TF over GST control)"
same,binding signal,ETV5,"1.62 fold enrichment (6-mer frequency, TF over GST control)"
same,binding signal,HSF1,"1.1 fold enrichment (6-mer frequency, TF over GST control)"
same,binding signal,SPIC,"1.56 fold enrichment (6-mer frequency, TF over GST control)"
same,binding signal,ELF4,"1.47 fold enrichment (6-mer frequency, TF over GST control)"
same,binding signal,ELK4,"1.6 fold enrichment (6-mer frequency, TF over GST control)"
same,binding signal,ETV2,"1.63 fold enrichment (6-mer frequency, TF over GST control)"
same,binding signal,ELF3,"1.47 fold enrichment (6-mer frequency, TF over GST control)"
same,binding signal,CRX,"1.21 fold enrichment (6-mer frequency, TF over GST control)"
same,binding signal,ETV1,"1.47 fold enrichment (6-mer frequency, TF over GST control)"
